Data from the supplement of paper PMC6555819.

Assays:
Assay in all cases: PBM binding z-score (relative to random genomic background probes); higher = stronger binding; sequences stand for … in GC…GCGATTGACAGCGTAGAATGAAGG
[1] = system: FXR:RXRa (NR concentration 270 nM, RXRa partner concentration 90 nM)
Method in brief: (§1)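 Probes were double-stranded and carried 34-nt variable regions with direct-repeat seeds, single-nucleotide variants, half-site ablations and random human genomic background sequences, printed on custom Agilent 4×180K protein-binding microarrays. Arrays were incubated 1 h with ligand-free nuclear receptor dimers in PBS pH 7.4, 2% milk, 0.02% Triton X-100, 1 mM DTT, 0.2 mg/mL BSA and 0.4 mg/ml salmon testes DNA. Antibodies against each partner (one per run) detected binding, and scanned fluorescence was regression-normalized. Binding z-scores use the random background probes as reference.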

[2] = system: LXRa:RXRa (NR concentration 270 nM, RXRa partner concentration 90 nM)
Method in brief: as §1

[3] = system: LXRa homodimer (NR concentration 270 nM)
Method in brief: as §1

[4] = system: LXRb:RXRa (NR concentration 270 nM, RXRa partner concentration 90 nM)
Method in brief: as §1

[5] = system: LXRb homodimer (NR concentration 270 nM)
Method in brief: as §1

[6] = system: PPARa:RXRa (NR concentration 270 nM, RXRa partner concentration 90 nM)
Method in brief: as §1

[7] = system: PPARg:RXRa (NR concentration 180 nM, RXRa partner concentration 90 nM)
Method in brief: as §1

[8] = system: PPARg:RXRa 270nM:90nM, anti-RXR (NR concentration 270 nM, RXRa partner concentration 90 nM)
Method in brief: as §1

[9] = system: PPARg:RXRa 30nM:10nM, anti-RXR (NR concentration 30 nM, RXRa partner concentration 10 nM)
Method in brief: as §1

[10] = system: PPARg:RXRa 90nM:30nM, anti-RXR (NR concentration 90 nM, RXRa partner concentration 30 nM)
Method in brief: as §1

Row | Sequence | PBM binding z-score [1] | PBM binding z-score [2] | PBM binding z-score [3] | PBM binding z-score [4] | PBM binding z-score [5] | PBM binding z-score [6] | PBM binding z-score [7] | PBM binding z-score [8] | PBM binding z-score [9] | PBM binding z-score [10]
1 | CCTACTGAGCCATTCAGAGGTCATTGATCATATG | 2.84 | 4.67 | 6.83 | 3.88 | 1.24 | 3.63 | 0.797 | 1.84 | 0.239 | 1.39
2 | TCAATTAGTTGATTAGGGCAACCGAAACAGCGGA | 0.579 | 0.188 | -0.056 | 0.445 | -0.277 | 0.882 | 0.217 | 1.6 | 3.41 | 2.45
3 | CCTCGGAGGACAACAGGAGGTCAGAACTGCCAGA | 0.84 | 1.86 | 1.93 | 1.49 | -0.518 | 1.78 | 0.525 | -0.182 | -0.754 | -0.55
4 | CCTCGGAGCACAACAGGAGGTCAGAGCTGCCAGA | 0.811 | 1.54 | 1.97 | 1.4 | -0.755 | 1.65 | 0.0996 | 0.038 | -0.859 | -0.308
5 | GCATATAGGTAATACAAGGTGAAAATCCGATTGT | 0.325 | 1.44 | 0.125 | 0.602 | -0.207 | 1.5 | 1.55 | 1.09 | 0.599 | 0.773
6 | GATACAGCGTCAAGGCCAGAGTACGCGTATTGAT | -0.565 | -0.762 | -0.347 | -0.832 | -0.969 | -0.514 | 0.602 | -0.494 | -0.309 | -0.649
7 | CAGCCTAGGTCAGGGCCAGTTTAGGAGGAACGTT | 2.04 | 1.26 | -0.426 | 0.837 | -1.02 | 2.13 | 0.55 | 0.962 | -0.489 | 0.124
8 | GTTTGTAGATCAAGGTTAAGAAAGACTAAGCTAA | 0.943 | 1.64 | 0.556 | 0.954 | 0.547 | 1.84 | 1.93 | 2.88 | 1.48 | 2.65
9 | GCTACAGGGTCAGCTAGAGGCCAGAGTATGGAAA | 4.62 | 2.54 | -0.26 | 2.36 | -0.67 | 4.6 | 2.79 | 2.91 | 0.541 | 1.78
10 | CCGAGTAGGTTATGAGGCATTCAGGCAACGGTGA | -0.0177 | 0.0841 | -0.0523 | -0.158 | -0.156 | 1.02 | 1.3 | 2.22 | 0.331 | 1.44
11 | TCAGACAGGTGAAGCTAACTCAGGTACGCAGTCG | 0.462 | 0.31 | -0.268 | 0.231 | -0.92 | 0.744 | 0.519 | 1.5 | 3.44 | 2.75
12 | TATACAGGGTCAAAGGCCGGAGTACGAATGTCGA | 6.93 | 6.1 | 2.37 | 4.53 | 2.31 | 6.26 | 7.67 | 6.73 | 4.47 | 6.51
13 | CGAACTAGGTTAGAACAGGACAGTGAAGGATGAT | 0.283 | 0.174 | -0.0175 | -0.235 | 0.0334 | 1.22 | 1.6 | 1.27 | 0.448 | 0.886
14 | GCTTGTAGGTCAAGGTTAAGAAAGACTAAGCTAA | 5.3 | 4.01 | 0.371 | 3.16 | 0.186 | 5.37 | 9.1 | 7.63 | 6.21 | 7.79
15 | AGCATGAGGTTACCAAAGATCAGGGAAACGCTTG | 1.94 | 6.48 | 0.0616 | 3.13 | -0.682 | 2.77 | 1.41 | 1.4 | 0.579 | 1.07
16 | GCAGACAGGTGCAACGCAGGTAACTCAGGGTGGC | -0.722 | -0.509 | -0.668 | -0.958 | -1.31 | -0.475 | 0.119 | -0.844 | -0.761 | -0.904
17 | CCGACTGGGGCAAGGTTACCTTAACGCACAGCCA | 0.184 | 0.54 | -0.581 | 0.495 | -1.66 | 1.97 | 2.58 | 3.54 | 0.821 | 3.07
18 | TCTCGGAGGACACGAAGGTCAGTGCTTTCCAGAG | 1.02 | 1.19 | -0.141 | 0.731 | -0.921 | 1.59 | 0.156 | 1.49 | 2.2 | 1.94
19 | ACCTCTAGGTAAGACTCAGTTCAGTGAAGAACGC | -0.0705 | -0.143 | -0.072 | -0.301 | 0.0183 | -0.0817 | 0.0418 | 0.031 | -0.00405 | -0.257
20 | TCATATAGGCAAAAGGTGAAAGTCGGTGTGGTAA | 1.44 | 1.54 | -0.253 | 1.6 | -0.167 | 4.76 | 7.39 | 6.76 | 6.88 | 8.15
21 | CAAACTAGTTCAAAGGTCAAAGTCGAGCCAACCA | 7.5 | 6.94 | 5.57 | 6.5 | 2.97 | 7.02 | 11 | 9.72 | 11.8 | 11.7
22 | GCTTGTAGATCAAGGTTAAGATAGACTAAGCTAA | 0.296 | 1.56 | -0.0877 | 0.529 | -0.803 | 1.66 | 1.17 | 2.1 | 0.465 | 1.81
23 | ACAGACAGGTGAGTTAAGGTAACTCAGCTGGACG | 0.488 | -0.196 | -0.499 | -0.279 | -0.347 | 0.226 | 0.637 | 0.279 | 0.254 | 0.0651
24 | CATACAGGGTCAGCTAGGCCTGAGTAGGGACGGC | 4.59 | 2.64 | -0.384 | 1.79 | 0.0921 | 4.12 | 3.11 | 2.94 | 0.751 | 1.89
